PubChem BioAssay (NCI)
Where “and” joins values, the source holds several entries; their conditions need not be identical. Identical values can stand only once. Compounds without any hit were thinned out: in the full panel of roughly 83,000, 20% have a hit.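 Activity criterion: percent growth below 10, measured after cells in 96-well plates were exposed to a single compound concentration for 48 hours.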 Calls of active or inactive are those of the source.

system: HL-60(TB) leukemia; assay: NCI-60 one-dose screen, 48 h (100 = growth as untreated, 0 = no growth, -100 = all killed); conditions: 10 µM unless noted

Compound | growth
CC(C)(C)[Si](C)(C)O[C@H]1C(=O)C=CN2CC=C[C@@H]12 | 89.5% [100 µM] (inactive)
COc1ccc(-n2nc(C(=O)Nc3ccc(F)cc3)nc2-c2cc(OC)c(OC)c(OC)c2)cc1 | 91.5% (inactive)
CCOC(=O)c1cc(/C(=N\O)c2cc(OC)c(OC)c(OC)c2)n2c(C)cccc12 | 3.22% (active)
O=C(O)c1[nH]c(=O)[nH]c(=O)c1[N+](=O)[O-] | 127% (inactive)
Nc1c(Br)cc(Br)c2c1[nH]c(=O)c1ccccc12 | 89.8% (inactive)
C=Cc1cc[n+](CCCCCCCCCCCC)cc1 | 80% (inactive)
Cc1ccc(S(=O)(=O)Nc2sccc2-c2nc(-c3ccccc3)no2)cc1 | 105% (inactive)
CC/C(=C(\c1ccccc1)c1ccc(OCCNC)cc1)c1ccccc1 | 6.56% (active)
COc1ccc(/C=C/c2nc(Nc3ccc(Cl)cc3)c3ccccc3n2)cc1 | -11.3% (active)
Nc1ccc(S(=O)(=O)c2ccc(Cl)cc2)cc1 | 100% (inactive)
Nc1c(C(=O)O)[nH]c(=O)[nH]c1=O | 81.3% (inactive)
CN(C)Cc1ccc[nH]1 | 109% (inactive)
N=C(N)c1ccc(-c2ccc(/C=C/c3ccccc3)s2)cc1 | -39.5% (active)
O=C(C(=O)N1CCOCC1)c1ccc(O[C@H]2O[C@H](CO)[C@@H](O)[C@H](O)[C@@H]2O)cc1 | 113% (inactive)
O=C(c1ccccc1)c1cc2ccccc2oc1=O | 64.6% (inactive)
C/C=C(\C)C(C(=O)NC1CCCCC1)N(C(=O)C1CCc2cc(F)ccc2O1)c1ccc(Cl)cc1 (stereo not given) | 97.8% (inactive)
COc1ccc(-c2nc3c(c(-c4ccccc4)nn3-c3ccccc3)c(-c3ccc(N4CCN(C)CC4)cc3)c2C#N)cc1 | 80.4% (inactive)
O[C@H](c1cc(C(F)(F)F)nc2c(C(F)(F)F)cccc12)[C@@H]1CCCCN1 | 52.8% (inactive) and 50.7% (inactive)
COc1cc(NC(=O)Nc2cnc(Nc3ccc(N4CCOCC4)cc3)nc2Oc2cccc(OC)c2)cc(OC)c1 | 22.8% (inactive)
Cc1ccc2sc3c(NCCCNCCO)nc4ccccc4c3c(=O)c2c1 | -0.607% (active)

Compound | growth
O=C1C(=O)N(CCCCn2cc(CO)nn2)c2ccccc21 | 91.9% (inactive)
COc1ccc(/C=C/C(=O)Nc2ncnc3nc[nH]c23)cc1 | 78.8% (inactive)
COc1cc(C(=O)n2nc(N3CCN(C)CC3)c3cc(N)ccc32)cc(OC)c1OC | 1.68% (active)
Fc1ccc2[nH]cc(-c3nonc3-c3c[nH]c4ccc(Br)cc34)c2c1 | 34.5% (inactive)
Nc1n[nH]c2ccc([C@@H]3Nc4cc5c(cc4[C@H]4C6CCC(C6)[C@@H]34)C(=O)NC5)cc12 (stereo not given in full) | -39.2% (active)
Cc1cc(N2CCC(N3CCCC3)CC2)nc(/N=C(\N)Nc2ccc(Cl)c(Cl)c2)n1 | 90.4% (inactive)
CCCCCCOc1ccc(/C=N/Nc2cc(C)nc3ccc(Br)cc23)cc1 | -13.7% (active)
CC/C=C\C[C@H](O)C/C=C1/C(=O)C=C[C@@H]1C/C=C\CCCC(=O)N(C)C | 0.857% (active)
CC(c1ccccc1)n1ccnc1CO (stereo not given) | 101% (inactive)
CCN(C)CCCOc1ccc(/C(=C(\C)Cc2cccc(OC)c2)c2ccc(OC(C)=O)cc2)cc1 | 100% (inactive)
Cc1ccc(NC2=CC(=O)C(=O)c3ccccc32)c(C)c1 | 38% (inactive)
CCOc1cc2ncc(C#N)c(Nc3ccc(F)c(Cl)c3)c2cc1NC(=O)CC1CCSS1 (stereo not given) | -33.9% (active)
C=C1C(=O)O[C@H]2[C@H]1CC/C(COC(=O)NCc1cc3ccccc3[nH]1)=C\CC[C@@]1(C)O[C@@H]21 | -51.4% (active)
COc1ccc(NC(=O)c2cc(OC)c(OC)c(OC)c2)cc1O | 32.5% (inactive)
FC(F)(F)c1cccc(Nc2ccccc2)c1 | 92.7% (inactive)
CCc1ccc(CCCC(=O)O)cc1 | 98.8% (inactive)
CC/C(=C(/c1ccc(Cl)cc1)c1ccc(OCCN2CCCC2)cc1)c1ccc(OC)cc1 | 65.1% (inactive)
COC(=O)/C=C1/SC(=Nc2cccc(OC)c2)N(CCc2c[nH]c3ccc(O)cc23)C1=O | 59.8% (inactive)
O=C(Nc1ccc(Cl)cc1)Nc1ccc(Cl)c(C(F)(F)F)c1 | -60.8% (active)
O=C(CCC(C(=O)c1ccccc1)c1ccccc1)c1ccccc1 (stereo not given) | 28.1% (inactive)
